The list is not random: actives were taken first. Their share in the collection is about 2.6%.
Prx2 Sm inh: blocks S. mansoni peroxiredoxin 2 enzymatic activity; AID 448; actives 0.07% (n = 65,000); S. mansoni Prx2 activity coupled to TGR/GSH (TGR is thioredoxin glutathione reductase), NADPH fluorescence loss, qHTS; Potency, µM
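qHTS, coupled TGR/Prx2 format; 15 min compound preincubation at RT; reaction started with H2O2 (2.5 mM aliquot); kinetic NADPH fluorescence decrease, ex 365/em 450 nm.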
Anthrax LT inh: blocks cellular internalization of anthrax lethal toxin; Cells, anthrax lethal toxin internalization, FRET ratio (460/530); Potency, µM (top dose mostly 40 µM), for the others: top-dose activity change, negative = inhibition, actives largely listed as inhibitors; actives 0.67% (n = 70,000); note: % is set by controls: 0 for no effect and ±100 for the full control effect; nearly all actives have a fitted effect of over 50% in size
AmpC inh det: inhibitors of E. coli AmpC beta-lactamase with detergent. purified AmpC, nitrocefin hydrolysis with detergent. Potency, µM (highest dose often 28.7 µM), for inactives: at the top dose activity change, negative = inhibition. actives 0.09% (n = 71,000); active = well fitted curve in the direction sought with a large enough effect; inconclusive = small, poorly fitted or top-dose-only effect; note: % is set by controls: 0 for no effect and ±100 for the full control effect
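E. coli AmpC (5.3 nM) in 20 mM phosphate pH 7.0 with 0.01% Triton X-100, preincubated 15 min RT with compound; nitrocefin (2 uL of 800 uM stock) hydrolysis followed by 480 nm absorbance every 20 s over 4 min.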
AmpC inh no det: blocks E. coli AmpC beta-lactamase in absence of detergent | P00811 | AmpC nitrocefin hydrolysis, absorbance 480 nm, no detergent | Potency, µM (titrated, usually from 28.7 µM), for the others: at the highest dose activity change, negative = inhibition | actives 1.8% (n = 71,000) | AID 585; note: % of control where 0% means no effect
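AmpC in 20 mM phosphate buffer pH 7.0 was preincubated 15 min at room temperature with compounds. Nitrocefin (800 uM stock) was then added and hydrolysis followed at 480 nm every 20 s for 4 min.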
An asterisk follows results filed as active; ? = inconclusive; / = no result shown; [ ] = remark or other dose. Unless noted, calls come from the whole dose curve. Potency is the fitted concentration of half-maximal effect.

SMILES	Prx2 Sm inh	Anthrax LT inh	AmpC inh det	AmpC inh no det
N#Cc1c(NC(=O)Cn2c(=O)oc3ccccc32)oc(-c2ccccc2)c1-c1ccccc1	>57	10µM*	1%	13µM*
CCCCSc1nnc(C)c(=O)[nH]1	>57	10%	-3%	-7%
CC(=O)Nc1cccc(NC(=O)CSc2ncc(-c3ccc(Cl)cc3)n2Cc2ccco2)c1	>57	13µM*	-5%	64%
O=C(c1cccc(S(=O)(=O)N2CCOCC2)c1)N1CCCc2ccccc21	>57	-23%	-3%	22%
CNC(=O)c1cc2c(=O)n3cccc(C)c3nc2n1C	>57	-12%	2%	0%
COc1ccc(NC(=O)c2ccc(-c3ccc(-c4noc(C)n4)cc3C)cc2)cc1N1CCN(C)CC1	>57	?	-6%	147%
COC(=O)/C=c1\sc2n(c1=O)C(C)=CC(C)(C)N=2	>57	34%	0%	2%
Cc1noc(C)c1C(=O)Nc1nc(C23CC4CC(CC(C4)C2)C3)cs1	>57	10µM*	-3%	0%
CN(C)S(=O)(=O)c1cccc(C(=O)N2CCN(Cc3ccccc3)CC2)c1	>57	4%	-1%	81%
COc1ccc(S(=O)(=O)Cc2ccc(C(=O)NCc3ccco3)o2)cc1	>57	-9%	8%	4µM*[single pt active]
CC(Oc1ccc(Cl)cc1Cl)C(=O)Nc1ccncc1 (stereo not drawn)	>57	7.9µM*	-3%	19%
C=CCn1c(SCCCC)nc(O)cc1=O	>57	-3%	11%	4µM*[single pt active]
CCCCCc1cc(O)cc(O)c1	/	?	10%	-8%
Cc1ccc(S(=O)(=O)n2nc(C)c(Br)c2C)c(C)c1C	>57	13µM*	8%	-8%
CCc1nc(SCC(=O)N2CCCc3ccccc32)c2c(=O)n(C)c(=O)n(C)c2n1	>57	25%	5%	-8%

Bioassay records from PubChem BioAssay.
